Five molecules from PubChem BioAssay can be followed below.

Assay [1] concerns PRMT1 (protein arginine N-methyltransferase 1). Description: PRMT1 binders on small-molecule microarrays, primary screen, biochemical, small-molecule microarray, 635 nm fluorescence (AID 1088).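 Further: binding of Prmt1 protein to compounds spotted on small-molecule microarray slides.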 The note with it: small-molecule microarray binding, higher = more signal.
Assay [2] is described as follows: yeast growth modulation, basal conditions, primary screen, YJM789 clinical isolate, OD600, 24 h (AID 1089).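 Further: growth of clinical yeast isolate S. cerevisiae YJM 789 seeded 1000 cells per well; test concentration not given here.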 Conditions: S. cerevisiae YJM789 growth, higher = more signal, called active from +8 up or from −8 down.
Assay [3] is described as follows: fission yeast growth modulation, primary screen, strain 972, OD600, 24 h, no modulator (AID 1090).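 Further: basal condition with compound alone and no growth modifier present; test concentration not given here.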 The note with it: S. pombe 972 growth, higher = more signal, called active from +8 up or from −8 down.
Assay [4] can be described thus: S. cerevisiae growth modulation with rapamycin, primary screen, strain BY4716, OD600, 96 h (AID 1091). Further: test concentration not given here. The note with it: higher = more signal, called active from +8 up or from −8 down.
For assay [5], the target named is Torsin-1A-interacting protein 2 (Homo sapiens) (UniProt Q8NFQ8). Description: LULL1 binders on small-molecule microarray, primary screen, cell lysate, human LULL1 lysate, 635/667 nm fluorescence (AID 1092).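 Further: probe is lysate of COS7 cells overexpressing human LULL1; score merges per-feature 667 nm fluorescence with signal-to-noise.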 The note with it: hLULL1 lysate binding, 635 nm fluorescence, higher = more signal.
Sequence of Torsin-1A-interacting protein 2 (Homo sapiens) (Q8NFQ8 whole entry, looked up): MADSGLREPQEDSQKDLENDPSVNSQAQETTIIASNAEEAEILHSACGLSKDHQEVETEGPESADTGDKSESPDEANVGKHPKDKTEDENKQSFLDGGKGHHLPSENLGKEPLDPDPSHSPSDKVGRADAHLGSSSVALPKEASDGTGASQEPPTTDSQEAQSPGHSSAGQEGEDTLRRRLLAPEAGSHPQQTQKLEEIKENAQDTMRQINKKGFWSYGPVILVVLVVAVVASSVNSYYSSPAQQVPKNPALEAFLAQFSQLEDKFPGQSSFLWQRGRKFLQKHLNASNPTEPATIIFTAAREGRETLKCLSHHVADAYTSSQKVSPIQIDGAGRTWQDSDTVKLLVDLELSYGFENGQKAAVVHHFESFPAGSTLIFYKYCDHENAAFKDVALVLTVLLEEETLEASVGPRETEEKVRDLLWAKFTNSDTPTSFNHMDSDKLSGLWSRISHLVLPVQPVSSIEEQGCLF
The nature of assay [6]: E. coli growth modulation, two-sided OD650, primary screen, E. coli filamentation project, strain DRC41, 24 h (AID 1093).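 Further: MC1000 strain lacking acrAB efflux and sulA so SOS filamentation is blocked; test concentration not given here.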 Conditions: OD650, 24 h, higher = more signal, called active from +8 up or from −8 down.
A short description of assay [7]: small-molecule microarray binders of probe aLefty2, primary screen, biochemical, biotinylated probe, 635/667 nm fluorescence (AID 1094).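 Further: score merges spot fluorescence near 667 nm with spot signal-to-noise ratio.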 Conditions: higher = more signal.
Assay [8] has as its system Noggin (protein binding on small-molecule microarray). Description: Noggin binders on small-molecule microarray, primary screen, biochemical, 635/667 nm fluorescence (AID 1095).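 Further: score merges 667 nm feature fluorescence with signal to noise over triplicate slides.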 Conditions: 635 nm fluorescence, higher = more signal.
In assay [9] the target is Neurogenic locus notch homolog protein 3 (Homo sapiens) (UniProt Q9UM47). The assay is described as follows: NOTCH3 binders on small-molecule microarray, primary screen, biochemical, 635/667 nm fluorescence (AID 1096). Conditions: NOTCH3 binding, 635 nm fluorescence, higher = more signal.
Sequence of Neurogenic locus notch homolog protein 3 (Homo sapiens) (Q9UM47 whole entry, looked up): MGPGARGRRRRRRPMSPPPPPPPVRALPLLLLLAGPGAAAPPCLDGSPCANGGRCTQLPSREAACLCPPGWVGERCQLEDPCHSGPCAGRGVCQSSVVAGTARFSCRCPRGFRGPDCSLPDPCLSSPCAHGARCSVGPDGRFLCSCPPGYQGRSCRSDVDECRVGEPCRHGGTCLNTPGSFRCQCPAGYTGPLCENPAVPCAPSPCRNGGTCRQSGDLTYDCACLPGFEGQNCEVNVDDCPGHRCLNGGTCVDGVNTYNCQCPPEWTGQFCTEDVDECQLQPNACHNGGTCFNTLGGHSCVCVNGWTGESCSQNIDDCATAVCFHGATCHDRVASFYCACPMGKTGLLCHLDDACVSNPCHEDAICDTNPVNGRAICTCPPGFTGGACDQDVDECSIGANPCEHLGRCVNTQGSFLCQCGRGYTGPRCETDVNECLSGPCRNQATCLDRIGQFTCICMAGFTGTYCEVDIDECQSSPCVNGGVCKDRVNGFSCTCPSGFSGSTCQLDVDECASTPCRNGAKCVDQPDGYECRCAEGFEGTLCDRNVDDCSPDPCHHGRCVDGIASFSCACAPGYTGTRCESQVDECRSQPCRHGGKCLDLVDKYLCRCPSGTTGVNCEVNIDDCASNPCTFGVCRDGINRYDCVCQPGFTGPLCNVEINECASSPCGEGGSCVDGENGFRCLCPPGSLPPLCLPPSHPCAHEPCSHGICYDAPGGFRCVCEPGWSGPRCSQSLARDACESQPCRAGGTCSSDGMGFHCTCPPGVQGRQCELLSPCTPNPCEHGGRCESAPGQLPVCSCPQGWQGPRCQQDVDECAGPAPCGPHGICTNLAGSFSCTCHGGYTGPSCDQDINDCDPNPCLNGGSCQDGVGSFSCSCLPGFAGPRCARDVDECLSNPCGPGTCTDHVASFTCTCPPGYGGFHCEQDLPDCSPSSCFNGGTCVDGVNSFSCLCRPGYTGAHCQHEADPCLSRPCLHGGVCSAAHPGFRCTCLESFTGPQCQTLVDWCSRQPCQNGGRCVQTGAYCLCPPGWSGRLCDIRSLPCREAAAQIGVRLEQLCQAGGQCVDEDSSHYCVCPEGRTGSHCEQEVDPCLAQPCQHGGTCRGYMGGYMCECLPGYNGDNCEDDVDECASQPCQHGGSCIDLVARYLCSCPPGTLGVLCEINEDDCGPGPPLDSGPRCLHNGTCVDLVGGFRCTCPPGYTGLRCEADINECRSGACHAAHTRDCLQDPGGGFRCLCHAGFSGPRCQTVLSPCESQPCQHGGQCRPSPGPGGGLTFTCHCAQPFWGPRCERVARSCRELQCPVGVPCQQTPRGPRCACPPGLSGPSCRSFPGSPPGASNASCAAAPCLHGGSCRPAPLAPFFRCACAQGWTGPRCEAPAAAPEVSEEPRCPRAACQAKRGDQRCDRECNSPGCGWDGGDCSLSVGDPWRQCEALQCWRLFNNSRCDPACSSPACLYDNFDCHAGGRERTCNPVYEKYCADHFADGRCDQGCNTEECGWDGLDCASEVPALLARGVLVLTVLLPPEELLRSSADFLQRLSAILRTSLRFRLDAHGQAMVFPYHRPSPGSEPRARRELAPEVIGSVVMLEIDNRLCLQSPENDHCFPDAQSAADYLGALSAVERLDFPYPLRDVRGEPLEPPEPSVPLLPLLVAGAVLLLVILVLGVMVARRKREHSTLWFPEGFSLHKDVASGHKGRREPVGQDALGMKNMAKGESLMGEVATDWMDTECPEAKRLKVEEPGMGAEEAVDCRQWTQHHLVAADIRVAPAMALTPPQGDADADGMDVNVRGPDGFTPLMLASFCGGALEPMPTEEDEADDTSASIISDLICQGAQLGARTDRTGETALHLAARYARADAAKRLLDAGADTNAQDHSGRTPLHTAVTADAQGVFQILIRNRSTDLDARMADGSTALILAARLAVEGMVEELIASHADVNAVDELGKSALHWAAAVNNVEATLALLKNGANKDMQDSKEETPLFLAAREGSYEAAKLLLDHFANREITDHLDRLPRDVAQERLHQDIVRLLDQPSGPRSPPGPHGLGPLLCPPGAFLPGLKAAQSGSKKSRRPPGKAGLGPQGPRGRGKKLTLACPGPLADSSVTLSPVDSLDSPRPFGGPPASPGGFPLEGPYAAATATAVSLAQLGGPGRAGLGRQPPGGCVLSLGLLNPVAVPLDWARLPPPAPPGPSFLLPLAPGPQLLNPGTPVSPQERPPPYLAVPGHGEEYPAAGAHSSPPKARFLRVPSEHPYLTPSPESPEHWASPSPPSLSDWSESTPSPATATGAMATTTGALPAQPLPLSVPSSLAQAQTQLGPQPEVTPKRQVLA
A short description of assay [10]: small-molecule microarray binders of probe aEGFR, primary screen, biochemical, biotinylated probe, 635/667 nm fluorescence (AID 1097).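 Further: probe is a biotinylated anti-EGFR antibody binding compounds printed on slides; score combines fluorescence near 667 nm and signal to noise of each spot.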 Conditions: higher = more signal.
Assay [11] concerns Plasmodium falciparum Sir2 (PF13_0152, Sir2A). Description: pfSir2 binders on small-molecule microarrays, primary screen, biochemical, small-molecule microarray, 635 nm fluorescence (AID 1098).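 Further: score merges spot fluorescence intensity with its signal-to-noise ratio.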 The note with it: small-molecule microarray binding, fluorescence 635 nm; higher = more signal.
Assay [12] can be described thus: small-molecule microarray binders of probe aDKK1, primary screen, biochemical, biotinylated probe, 635/667 nm fluorescence (AID 1099).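 Further: score merges 667nm spot fluorescence with signal to noise across triplicate slides; reference of the scale not given here.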 The note with it: higher = more signal.
The nature of assay [13]: small-molecule microarray binders of probe aCHRDL2, primary screen, biochemical, biotinylated probe, 635/667 nm fluorescence (AID 1100). Conditions: higher = more signal.
A short description of assay [14]: splicing luciferase reporter signal modulators, primary screen, spliceosome inhibition project, cell-based, HEK293, splice +/- reporter (AID 1101).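 Further: HEK293 cells carrying a splicing-competent luciferase reporter gene; test concentration not given here.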 The note with it: luminescence, 24 h, higher = more signal, called active from +8 up or from −8 down. For orientation: A reporter such as luciferase makes a cellular process visible.
For assay [15], the target named is Fibroblast growth factor 10 (Homo sapiens) (UniProt O15520). Description: FGF10 binders on small-molecule microarrays, primary screen, biochemical, small-molecule microarray, 635 nm fluorescence (AID 1102). The note with it: FGF10 binding, fluorescence 635 nm, higher = more signal.
Sequence of Fibroblast growth factor 10 (Homo sapiens) (O15520 whole entry, looked up): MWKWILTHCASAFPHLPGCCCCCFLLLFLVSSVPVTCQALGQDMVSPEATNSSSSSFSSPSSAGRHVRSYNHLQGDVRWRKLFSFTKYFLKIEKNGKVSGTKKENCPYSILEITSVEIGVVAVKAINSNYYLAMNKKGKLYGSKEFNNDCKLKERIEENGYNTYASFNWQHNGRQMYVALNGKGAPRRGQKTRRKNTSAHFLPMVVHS
The subject of assay [16] is glycogen synthase kinase-3 (GSK3A per assay name; protocol says GSK3B). Description: GSK3 binders on small-molecule microarrays, primary screen, biochemical, small-molecule microarray, 635 nm fluorescence, GSK3A (AID 1103). Further: the record names both GSK3A and GSK3B. Conditions: small-molecule microarray binding, fluorescence 635 nm; higher = more signal.
The target of assay [17] is Epidermal growth factor receptor (Homo sapiens) (UniProt P00533). Description: EGFR binders on small-molecule microarrays, primary screen, biochemical, small-molecule microarray, 635 nm fluorescence (AID 1104).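 Further: score merges 667 nm emission intensity with spot signal to noise over triplicate slides.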 The note with it: EGFR binding, higher = more signal.
Sequence of Epidermal growth factor receptor (Homo sapiens) (P00533 whole entry, looked up): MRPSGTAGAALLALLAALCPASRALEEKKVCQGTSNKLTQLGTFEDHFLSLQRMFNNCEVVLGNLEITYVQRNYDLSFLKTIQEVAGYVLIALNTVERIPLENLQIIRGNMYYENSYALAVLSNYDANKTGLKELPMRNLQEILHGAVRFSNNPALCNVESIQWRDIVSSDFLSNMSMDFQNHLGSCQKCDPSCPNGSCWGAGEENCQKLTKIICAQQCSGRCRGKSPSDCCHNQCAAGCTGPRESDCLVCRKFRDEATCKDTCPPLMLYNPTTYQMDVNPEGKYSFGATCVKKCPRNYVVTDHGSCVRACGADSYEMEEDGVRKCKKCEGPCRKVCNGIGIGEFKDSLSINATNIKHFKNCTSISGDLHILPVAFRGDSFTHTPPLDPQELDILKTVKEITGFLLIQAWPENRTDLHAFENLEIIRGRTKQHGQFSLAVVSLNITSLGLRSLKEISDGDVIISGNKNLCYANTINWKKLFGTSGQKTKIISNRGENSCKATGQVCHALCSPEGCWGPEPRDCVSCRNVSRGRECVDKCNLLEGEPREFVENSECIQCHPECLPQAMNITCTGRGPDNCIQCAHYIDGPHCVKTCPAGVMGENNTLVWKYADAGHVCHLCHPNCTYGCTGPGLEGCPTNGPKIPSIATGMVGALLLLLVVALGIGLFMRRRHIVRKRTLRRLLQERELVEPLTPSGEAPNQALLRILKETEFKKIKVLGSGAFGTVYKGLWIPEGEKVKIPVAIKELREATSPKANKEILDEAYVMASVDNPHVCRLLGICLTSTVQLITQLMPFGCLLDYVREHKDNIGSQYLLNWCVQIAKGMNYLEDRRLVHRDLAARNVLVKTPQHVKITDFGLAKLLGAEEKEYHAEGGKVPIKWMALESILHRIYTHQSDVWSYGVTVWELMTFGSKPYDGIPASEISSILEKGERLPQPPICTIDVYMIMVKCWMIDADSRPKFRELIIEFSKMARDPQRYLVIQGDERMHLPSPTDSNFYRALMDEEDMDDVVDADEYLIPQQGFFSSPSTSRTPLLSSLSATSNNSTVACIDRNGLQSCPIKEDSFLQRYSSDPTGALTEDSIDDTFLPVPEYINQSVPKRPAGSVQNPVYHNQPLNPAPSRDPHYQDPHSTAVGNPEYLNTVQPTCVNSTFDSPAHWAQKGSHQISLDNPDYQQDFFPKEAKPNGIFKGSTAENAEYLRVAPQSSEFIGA
Assay [18] has as its target Follistatin-related protein 3 (Homo sapiens) (UniProt O95633). The assay is described as follows: FSTL3 binders on small-molecule microarrays, primary screen, biochemical, small-molecule microarray, 635 nm fluorescence (AID 1105).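 Further: score merges emission near 667 nm and signal to noise per printed spot across three slides.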 The note with it: FSTL3 binding, higher = more signal.
For assay [19], the target named is Dickkopf-related protein 1 (Homo sapiens) (UniProt O94907). Description: DKK1 binders on small-molecule microarrays, primary screen, biochemical, small-molecule microarray, 635 nm fluorescence scan (AID 1106).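 Further: score merges emission near 667 nm with signal to noise over three replicate slides.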 The note with it: DKK1 binding, higher = more signal.
Sequence of Dickkopf-related protein 1 (Homo sapiens) (O94907 whole entry, looked up): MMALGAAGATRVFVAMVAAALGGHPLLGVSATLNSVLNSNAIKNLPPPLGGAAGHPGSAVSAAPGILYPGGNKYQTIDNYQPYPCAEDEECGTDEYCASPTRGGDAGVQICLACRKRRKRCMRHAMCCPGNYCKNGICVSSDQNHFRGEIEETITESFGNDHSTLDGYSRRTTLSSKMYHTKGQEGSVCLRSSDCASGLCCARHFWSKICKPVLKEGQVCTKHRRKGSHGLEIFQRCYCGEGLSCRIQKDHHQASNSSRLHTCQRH
Assay [20] concerns Inhibin beta A chain (activin A). Description: INHBA (activin A) binders on microarrays, primary screen, biochemical, small-molecule microarray, 635 nm fluorescence scan (AID 1107).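 Further: mouse activin A protein probed at 4.33 µg/mL on printed slides; score merges bound-protein fluorescence near 667 nm with spot signal-to-noise.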 Conditions: small-molecule microarray binding, higher = more signal.

The source made the active and inactive calls.

Sequence of Follistatin-related protein 3 (Homo sapiens) (O95633 whole entry, looked up): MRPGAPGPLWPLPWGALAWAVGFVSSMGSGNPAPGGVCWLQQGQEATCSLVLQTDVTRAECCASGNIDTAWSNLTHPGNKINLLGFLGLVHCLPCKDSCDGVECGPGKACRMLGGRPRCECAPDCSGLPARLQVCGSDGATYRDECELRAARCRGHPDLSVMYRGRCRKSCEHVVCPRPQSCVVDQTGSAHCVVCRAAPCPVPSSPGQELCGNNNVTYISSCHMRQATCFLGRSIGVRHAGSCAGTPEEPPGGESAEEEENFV

Take `[N-]=[N+]=NCc1ccccc1[C@H]1OC(c2ccc(OCCCO)cc2)=N[C@@]1(Cc1ccccc1N=[N+]=[N-])C(=O)NCc1ccccc1`: the composite z-score was determined as 1.4 in assay [1]; 2.69 in [5]; 0.232 in assay [7]; 0.159 in [8]; 0.867 in assay [9]; 0.223 in assay [10]. The composite z-score in [11] is 1.01; in assay [12] it was 1.09; in assay [13], 1.1; in assay [15], 1.03; in assay [16] it was 1.04; in assay [17] it was -0.296. For the same molecule, the composite z-score in assay [18] was 0.62; in assay [19], -0.193; in [20], 1.13. The z-score in assay [2] is 0.0182 (inactive); in assay [3], 1.98 (inactive); in assay [4] it was 11.8 (active); in assay [6], 0.0275 (inactive); in assay [14], 0.672 (inactive).
`COc1ccc(C(O)C2C=CC3C(=O)N(C)C(=O)C3N2N2CCCCC2)cc1OCc1ccccc1` (stereo not given): the composite z-score is 0.922 in assay [1]; 2.73 in assay [5]; 0.491 in [7]; -0.171 in [8]; 1.12 in assay [9]; 0.0787 in assay [10]. Further, the composite z-score was 0.774 in [11]; 1.1 in assay [12]; 0.851 in assay [13]; 0.26 in assay [15]; 0.636 in assay [16]; -0.001 in [17]. For the same molecule, the composite z-score is 0.371 in assay [18], -0.622 in assay [19] and 0.986 in [20]. The z-score in assay [2] is 0.371 (inactive); in assay [3] it was -0.0814 (inactive); in assay [4], 1.01 (inactive); in [6] it was -1.23 (inactive); in [14] it was 0.379 (inactive).
For `Cc1ccc(N2C(=O)c3ccccc3[C@@H](C(=O)NCc3ccccc3)[C@@H]2c2ccc(CO)cc2)nc1`, the composite z-score in [1] was -0.363; in assay [5], 1.39; in assay [7], 0.306; in assay [8], 0.0163; in [9] it was -0.763; in assay [10], -0.166. Moreover, the composite z-score is -0.566 in assay [11]; 0.601 in [12]; 1.01 in assay [13]; 0.329 in [15]; -1.13 in assay [16]; -0.446 in assay [17]. In addition, the composite z-score is -0.526 in assay [18], 0.251 in assay [19] and 1.71 in [20]. Further, the z-score in [2] is 0.938 (inactive); in [3] it was -0.242 (inactive); in assay [4], 0.76 (inactive); in assay [6], 1.29 (inactive); in assay [14], -1.47 (inactive).
For the molecule `CCCC=C(CCC)[C@@H](NS(=O)(=O)c1ccc(C(F)(F)F)cc1)c1ccc(-c2ccccc2)cc1`, the composite z-score in assay [1] is 1.09; in assay [5], 3; in [7], 0.0491; in assay [8] it was 0.77; in [9], 0.762; in [10], -0.013. Also, the composite z-score in [11] amounted to 0.163; in assay [12], 0.888; in assay [13], 0.83; in assay [15], 1.13; in assay [16] it was 0.72; in assay [17] it was 0.201. In addition, the composite z-score in [18] was 0.38; in assay [19], -0.112; in [20] it was 0.835. Besides, the z-score is 0.251 (inactive) in assay [2]; -3.21 (inactive) in assay [3]; -0.1 (inactive) in [4]; -0.39 (inactive) in assay [6]; -1.69 (inactive) in assay [14].
Turning to `CC(=O)NCCCC[C@@H]1NC(=O)[C@@H]2C[C@H](C(=O)NCCCCCCN(C)C)[C@H](c3ccc(O)cc3)N2C1=O`, the composite z-score in assay [1] amounted to 1.54; in [5], 2.4; in assay [7] it was 0.691; in assay [8], 1.61; in [9], 1.08; in assay [10], 0.177. The composite z-score in assay [11] amounted to 1.02; in assay [12], 0.363; in assay [13], 0.117; in assay [15], 1.25; in [16] it was 1.36; in [17] it was 1.31. The composite z-score in assay [18] stood at 1.5; in assay [19] it was 1.86; in assay [20], 0.11. The z-score was 0.146 (inactive) in assay [2]; -0.542 (inactive) in [3]; 0.905 (inactive) in [4]; 1.02 (inactive) in assay [6]; -1.45 (inactive) in assay [14].
